Many of the other results were omitted from the sample, so hits are more common in it than they were.
GIRK2 activator: Activators of human GIRK2-containing channels | HEK293 GIRK2/NPY4 cells, thallium flux fluorescence | activation (% efficacy), % for hits at 75 µM | 34,000 tested, under 10 active | AID 1259324;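 active = primary screen hit, no activity in plain HEK293 cells, and in GIRK2-only cells above 5% efficacy rising with concentration; inactive = the rest, including fluorescent compounds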;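 note: efficacy is normalized control-subtracted fluorescence 15 s after thallium addition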
GluA2 TARP mod: modulates AMPAR-stargazin complexes; actives 3.5% (n = 40,000); AID 1259245; O88602+P19491; HEK293 GluA2+stargazin, membrane potential dye (FDSS), glutamate EC50; hits were called plate by plate, in both directions; calls only at 30 µM;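 active = any of four per-well response measures lying three or more SD from its plate-wide compound average, in either direction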
Target sequence (O88602 whole entry, looked up): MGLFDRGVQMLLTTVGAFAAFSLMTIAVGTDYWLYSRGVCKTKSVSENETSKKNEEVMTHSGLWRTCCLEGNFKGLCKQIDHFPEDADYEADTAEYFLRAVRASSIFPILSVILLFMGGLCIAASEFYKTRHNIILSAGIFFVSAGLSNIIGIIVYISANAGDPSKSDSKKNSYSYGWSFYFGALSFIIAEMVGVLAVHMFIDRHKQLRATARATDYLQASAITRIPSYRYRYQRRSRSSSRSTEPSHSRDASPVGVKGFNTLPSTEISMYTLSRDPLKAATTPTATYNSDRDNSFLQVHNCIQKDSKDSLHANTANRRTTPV
Target sequence (P19491 whole entry, looked up): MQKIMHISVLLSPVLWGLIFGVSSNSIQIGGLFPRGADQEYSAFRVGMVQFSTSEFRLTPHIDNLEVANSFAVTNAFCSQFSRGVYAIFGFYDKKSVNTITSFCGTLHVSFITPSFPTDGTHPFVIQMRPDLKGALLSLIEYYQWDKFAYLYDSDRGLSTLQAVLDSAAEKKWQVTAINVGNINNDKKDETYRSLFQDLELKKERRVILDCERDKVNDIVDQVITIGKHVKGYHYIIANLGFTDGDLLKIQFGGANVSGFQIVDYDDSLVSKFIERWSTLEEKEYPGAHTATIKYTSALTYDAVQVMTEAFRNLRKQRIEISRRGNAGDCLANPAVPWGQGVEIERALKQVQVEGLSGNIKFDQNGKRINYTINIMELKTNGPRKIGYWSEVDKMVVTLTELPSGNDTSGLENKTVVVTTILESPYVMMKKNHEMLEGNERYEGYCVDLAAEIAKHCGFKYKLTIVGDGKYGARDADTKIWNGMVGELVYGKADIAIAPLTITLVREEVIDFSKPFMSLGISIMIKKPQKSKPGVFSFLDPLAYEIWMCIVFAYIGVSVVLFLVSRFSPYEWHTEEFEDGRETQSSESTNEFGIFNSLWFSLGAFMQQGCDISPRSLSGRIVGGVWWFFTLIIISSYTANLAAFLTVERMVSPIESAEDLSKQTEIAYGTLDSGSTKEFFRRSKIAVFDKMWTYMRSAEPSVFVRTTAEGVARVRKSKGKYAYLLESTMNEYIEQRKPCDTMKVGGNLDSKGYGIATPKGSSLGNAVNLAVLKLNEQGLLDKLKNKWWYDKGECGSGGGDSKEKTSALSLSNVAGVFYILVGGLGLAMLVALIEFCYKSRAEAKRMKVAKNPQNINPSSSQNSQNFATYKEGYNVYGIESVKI
Starred values were filed as active, the others as inactive; i = inactive; x = not tested or not shown; + = active, no number; ! = repeats disagree.

SMILES	GIRK2 activator	GluA2 TARP mod
COc1ccc(-c2nnc3ccc(OCCNC(=O)c4cccs4)nn23)cc1OC	i	i
CN(C)C(CNC(=O)C(=O)NC1CC1)c1ccc(F)cc1 (configuration not stated)	i	i
CNC(=O)c1cccc(-c2noc(C3CN(Cc4cccc5ccccc45)C3)n2)c1	i	x
COc1cc2cc(CNc3ccc(C)cc3)c(=O)n(CC(=O)Nc3cccc(Cl)c3)c2cc1OC	i	i
CSc1ccccc1NC(=O)Cn1c(-c2cnccn2)nc2ccccc21	i	+
O=C(NCc1ccncc1)C(=O)Nc1ccc(F)c([N+](=O)[O-])c1	i	i
COc1ccc(NC(=O)CSc2nc(-c3ccc(C)cc3)c3ccccc3n2)c(OC)c1	i	+
CC(C)Sc1cccc(C(=O)Nc2sccc2C#N)c1	x	+
Cc1ccc(-n2ccnc2N2CCN(C(=O)CCc3ccccc3)CC2)cc1	i	i
O=C(Nc1nnc(Cc2cccs2)o1)c1ccccc1	i	i
CC(C(=O)Nc1cccc(Br)c1)N1C(=O)c2ccccc2S1(=O)=O (configuration not stated)	i	+
O=C(Cn1cnc(-c2cccs2)cc1=O)Nc1cccc2nsnc12	i	i
CCc1nnsc1C(=O)Nc1sc2c(c1C(=O)NCc1ccccc1)CCCC2	i	i
COc1ccc(Cl)cc1C(=O)NCC(O)(c1ccccc1)C1CC1 (configuration not stated)	x	+
CN(C)C(CNC(=O)C(=O)Nc1ccc(C(N)=O)cc1)c1ccco1 (configuration not stated)	i	i
CN(C)c1ccc(N2CCN(C(=O)c3ccc(S(N)(=O)=O)cc3)CC2)nn1	i	+
COC(=O)N1CCC(CNC(=O)c2snnc2C)CC1	i	i
O=C(/C=C/c1cccc([N+](=O)[O-])c1)N(CCN1CCOCC1)c1nc2ccc(F)cc2s1	x	+
CN(C)C(=O)Cc1ccc(NC(=O)c2ccc(F)c(F)c2)cc1	i	i
COc1ccc(Cl)cc1C(=O)NCC(O)(c1cccs1)C1CC1 (configuration not stated)	i	+
O=C(Nc1ccccc1)C(=O)Nc1ccc([N+](=O)[O-])cc1	x	i
O=S(=O)(c1ccccc1)c1nc(-c2ccccc2Cl)oc1N1CCCC1	i	+
CN1C(=O)N(C)C2(CCN(C(=O)c3ccco3)CC2)C1=O	i	i
CSCCC(C)(O)CNC(=O)COc1ccc2ccccc2c1 (configuration not stated)	i	i
Cc1ccc(-c2ccc(=O)n(CCCNS(=O)(=O)c3c(C)cc(C)cc3C)n2)cc1	i	+
SMILES	GIRK2 activator	GluA2 TARP mod
COc1ccc2nc(-c3ccc(OC)c(NC(=O)CC4CCCCC4)c3)cn2n1	i	i
CC1=C(C)CC2C(=O)C(c3ccc(C(C)C)cc3)=CC(=O)C2C1 (configuration not stated)	i	i
O=C(CSc1ccc(F)cc1)NCC1CCN(C(=O)c2ccccc2F)CC1	i	+
Cn1ccc(C(=O)N2CCNC(=O)C2(C)C)n1	i	i
CCOc1ccc(S(=O)(=O)NCC2(O)CCCC2)cc1	i	i
COc1ccc(OCCn2c(=O)oc3ccccc32)cc1	i	i
COc1cc(C)c(C)cc1S(=O)(=O)N(Cc1cccn1C)C1CC1	i	x
CC(C)N1CCC(CNS(=O)(=O)c2ccc3c(c2)OCCO3)CC1	i	i
O=C(C1CC1)N1CCc2ccc(NS(=O)(=O)c3ccc4c(c3)CCCC4)cc21	i	+
Cc1ccc(-n2nc3c(c2-n2cccc2)CN(C(=O)c2ccsc2)C3)cc1	i	+
COc1ccc(-c2ccc(=O)n(Cc3cccc4ccccc34)n2)cc1OC	i	i
O=C(Nc1ccc(Cl)cc1)c1ccc(=O)n(Cc2cccc(Cl)c2)c1	i	i
Cc1nc2c(c(=O)c3ccccc3n2C)c(=O)n1-c1ccccc1	x	i
COC(=O)c1ccccc1NC1=C/C(=N/S(=O)(=O)c2ccc(F)cc2)c2ccccc2C1=O	x	+
Cc1cc(NC(=O)C(=O)NCC2(c3cccs3)CCCC2)c2ccccc2n1	6.0%*	x
Cc1cc(NC(=O)CN2CCC(c3nnc(C(C)C)o3)CC2)no1	i	i
COc1ccc(F)cc1S(=O)(=O)NC1CCCC(O)C1 (configuration not stated)	i	i
COc1cccc2cc(C(=O)CS(=O)(=O)c3ccccc3)c(=O)oc12	x	+
O=C(CCCS(=O)(=O)c1ccccc1)Nc1ccc([N+](=O)[O-])cc1	i	i
Cc1ccc(S(=O)(=O)NCCOc2ccc(-c3ccc(F)cc3)nn2)cc1C	i	+
O=C(CCCS(=O)(=O)c1ccccc1)Nc1nc(-c2ccc(Br)s2)cs1	i	+
O=C(c1cc2ccccc2oc1=O)N1CCN(c2ccc(-c3ccc(F)cc3)nn2)CC1	i	i
O=S(=O)(NCC1(O)CCCC1)c1c(F)cccc1F	i	i
COc1ccc2nc(N(CCN3CCOCC3)C(=O)/C=C/c3cccc([N+](=O)[O-])c3)sc2c1	i	+
COCCn1c(C(=O)Nc2ccc(F)c(Cl)c2)cc2c(=O)n(C)c(=O)n(C)c21	i	+
SMILES	GIRK2 activator	GluA2 TARP mod
O=C(c1nc2ccccc2s1)N(CCc1ccccc1)Cc1ccccn1	i	+
CCOCCn1c(=NC(=O)c2ccn(C)n2)sc2cc(C(=O)OCC)ccc21	i	+
Cc1cccc(NC(=O)CC2CCCCN2S(=O)(=O)c2cccs2)c1C (configuration not stated)	i	+
CCc1ccc(-c2nc(C(N)=O)c3[nH]c(=O)n(-c4cccc(OC)c4)c3n2)cc1	i	i
COc1ccc(-c2cc(=O)n(CC(=O)Nc3ccc(S(N)(=O)=O)cc3)cn2)cc1	i	x
COc1cccc(OC)c1C(=O)Nc1sc2c(c1-c1nc3ccccc3s1)CCN(C(C)=O)C2	x	i
O=C(Nc1cccc(N2CCCCC2=O)c1)c1ccc([N+](=O)[O-])cc1Cl	i	i
CN(C1CCCC1)S(=O)(=O)c1ccc(C(=O)Nc2nc3cc4c(cc3s2)OCO4)cc1	x	i
COc1cccc2cc(-c3cc(=O)oc4cc(C)c(C)cc34)oc12	x	i
COc1cc(S(=O)(=O)Nc2cc(Cl)ccc2O)c(OC)cc1Cl	i	+
CN1CCN(n2c3c(c(SCC(=O)NCc4ccco4)nc2=O)CCC3)CC1	i	i
CCc1nc2sc3c(c2c2nncn12)CCC3	i	+
CCCCN1CC(c2nc3ccccc3n2CCOc2ccccc2)CC1=O (configuration not stated)	x	i
Cc1cc(NC(=O)CCc2ccccc2)ccc1N1CCCC1=O	i	i
CC(C)(C)OC(=O)N1CCC(CO)CC1	i	i
Cn1cccc(C(=O)NCC(O)(c2ccccc2)C2CC2)c1=O (configuration not stated)	x	i
COc1ccc(Cl)cc1Nc1nc2c(c(=O)n(C)c(=O)n2C)n1CC(=O)O	i	i
Cc1nnc(C2CCN(C(=O)c3sc(C)nc3C)CC2)s1	i	i
CC(=O)N1CCc2c(sc(NC(=O)c3ccc(S(=O)(=O)C(C)C)cc3)c2C(N)=O)C1	i	+
CCOC(=O)c1c(SCc2ccccc2)nc(=O)[nH]c1C	i	+
Cn1nc(CNC(=O)c2cc(C3CC3)on2)c2ccccc2c1=O	i	i
COc1ccc(-c2cn(CC(=O)Nc3cccc(OC)c3)nc2N(C)C)cc1	i	i
C=CCN(CC=C)C(=O)Cn1c(C2CC(=O)N(Cc3ccccc3)C2)nc2ccccc21 (configuration not stated)	i	i
Cc1ccc(-c2nnc(NC(=O)c3ccc(Oc4ccccc4)cc3)o2)c(C)c1	x	i
O=c1c(Oc2ccccc2Br)coc2c3c(ccc12)OCN(C1CCS(=O)(=O)C1)C3 (configuration not stated)	i	i

Screens deposited in PubChem BioAssay by several laboratories.
